# Screens as filed in PubChem BioAssay.
# ROS inducer = raises reactive oxygen species in U2OS cancer cells; U2OS ROS induction, H2DCF-DA fluorescence; ROS induction (% of piperlongumine), % at 10 µM; 46,000 tested, 2% active; AID 624156; in the data active = ROS induction above about 79%, passing the limit was not always enough; inconclusive = no clear call, values can overlap the other calls
# YB-1 expression = YB-1 expression inhibition | AID 434959 | delta delta Cp (YB-1 minus CDIP) (concentration not given with the values) | 30,000 tested, 0.37% active | U2OS, qRT-PCR YB-1 vs CDIP delta delta Cp, 16 h; hits give high values; zero = DMSO, each unit about twofold;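 active = delta delta Cp rounded down to an integer at or above 3, about 3 SD of DMSO wells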;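 note: higher means less YB-1 transcript or more CDIP transcript relative to DMSO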
# MITF inhib = MITF inhibition; inhibition, % (concentration not given with the values); 37,000 tested, 0.28% active; AID 2240; TRPM1 promoter luciferase, luminescence, 24 h; in the data active = inhibition above about 85%; inconclusive = no clear call, values can overlap the other calls; inactive = below about 68%;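 note: human melanocyte line stably carrying TRPM1 promoter luciferase reporter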
# PD-1 reversal = activators reversing PD-1 mediated T-cell inhibition; primary human CD4 T cells, PD-L1 beads, CellTiter-Glo 96 h; activation, % (concentration not given with the values); 29,000 tested, under 10 active; AID 2316; call rule not given here
# NOMO-1 viab = STK33 inhibitor candidate reducing NOMO-1 cell viability. 37,000 tested, 7.5% active. NOMO-1 AML viability, CellTiter-Glo luminescence, 72 h. AID 2330. inhibition, % (concentration not given with the values); in the data active = inhibition above about 80%; inconclusive = no clear call, values can overlap the other calls
# A number is an active result; - = inactive; ? = inconclusive; . = no result given. This excerpt belongs to a sample that is enriched for hits.
SMILES,ROS inducer,YB-1 expression,MITF inhib,PD-1 reversal,NOMO-1 viab
COC(=O)c1ccc([C@@H]2C=C(C(=O)N3CCN(Cc4ccc5c(c4)OCO5)CC3)O[C@H](OCc3ccc(CO)cc3)C2)cc1,99.8,-,.,.,.
CCCCc1ccc2nc(NC(=O)OC)[nH]c2c1,-,-,-,.,120
COc1ccc(CN(C)C[C@H]2Oc3ccc(NS(=O)(=O)c4ccc(Cl)cc4)cc3C(=O)N([C@@H](C)CO)C[C@@H]2C)cc1,-,-,-,-,-
Cc1nc(S(=O)(=O)NCCNc2ccc(-c3ccc(F)cc3)nn2)cn1C,-,.,.,.,.
CCOc1ccc2c(c1)[nH]c(=S)n2C,-,.,.,.,.
COC(=O)COc1cccc(NC(=O)c2cccs2)c1,-,.,-,-,137
COc1ccc(S(=O)(=O)Nc2ccc3c(c2)C(=O)N([C@H](C)CO)C[C@H](C)[C@@H](CN(C)Cc2ccc(Cl)c(Cl)c2)O3)cc1,-,-,-,-,-
COc1ccc(Cn2c(C)cc(O)cc2=O)cc1OC,-,-,-,-,-
COc1ccc([N+](=O)[O-])cc1NC(=O)C1(c2ccc(OC)c(OC)c2)CCCCC1,149,.,-,-,-
C=CCC1C(=O)N(S(=O)(=O)c2ccc(Cl)cc2)N=C1CCC (configuration not stated),-,-,-,-,110
Nc1nnc(SC2c3cccc4cccc(c34)C2NS(=O)(=O)c2ccc(Cl)cc2)s1 (configuration not stated),-,.,-,-,-
C[C@H](CO)N1C[C@H](C)[C@H](CN(C)S(=O)(=O)c2ccc(Cl)cc2)Oc2c(NC(=O)Nc3ccc(F)cc3)cccc2C1=O,?,-,-,-,93
C[C@H]1CN([C@@H](C)CO)C(=O)Cc2cc(NC(=O)Nc3ccc(F)cc3)ccc2O[C@H]1CN(C)CC1CCCCC1,-,-,-,-,105
C[C@@H]1CN([C@H](C)CO)C(=O)Cc2cc(NC(=O)Nc3ccc(C(F)(F)F)cc3)ccc2O[C@@H]1CN(C)Cc1ccc(C(=O)O)cc1,-,-,-,-,-
NC(=O)c1oc2ccccc2c1NC(=O)CSc1ccccc1,-,.,.,.,.
COc1cccc(C(=O)COc2cccc(NC(=O)c3cccc([N+](=O)[O-])c3)c2)c1,-,.,-,-,?
C[C@@H]1CN([C@@H](C)CO)C(=O)c2cccc(NC(=O)Nc3ccc(C(F)(F)F)cc3)c2O[C@H]1CN(C)CC1CC1,-,-,-,-,83
C[C@@H]1CN([C@H](C)CO)C(=O)c2cc(NS(=O)(=O)c3ccc(F)cc3)ccc2O[C@H]1CN(C)Cc1ccc(Oc2ccccc2)cc1,-,-,-,.,114.1
COc1cc2c(cc1NC(=O)Cc1ccccc1[N+](=O)[O-])oc1ccccc12,.,.,-,-,-
C[C@H]1CN([C@@H](C)CO)C(=O)Cc2cc(NC(=O)Nc3ccc(F)cc3)ccc2O[C@H]1CN(C)Cc1ccc(C(F)(F)F)cc1,-,-,-,-,126.0
C[C@@H]1CN([C@@H](C)CO)C(=O)c2cc(NS(=O)(=O)c3ccc(F)cc3)ccc2O[C@@H]1CN(C)Cc1ccc(C(=O)Nc2ccccc2N)cc1,-,-,-,-,110.4
Cc1ccnc(NC(c2ccc([N+](=O)[O-])cc2)c2ccc3ccc(C)nc3c2O)c1 (configuration not stated),.,.,-,.,118.4
Cc1ccc2c(c1)c(-c1ccccc1)c(-c1ccccc1)n2CC(O)Cn1c(C)cc(C)nc1=O (configuration not stated),-,.,.,.,.
CC1CCCC[C@H]2C(=O)C=C[C@H](O)[C@@H]2CC(=O)O1 (some centres not stated),-,-,-,-,108
CNC[C@@H]1Oc2ccc(NC(=O)Nc3ccc4c(c3)OCO4)cc2CC(=O)N([C@H](C)CO)C[C@H]1C,-,-,-,-,-
CC(=O)c1cccc(N(CC(=O)Nc2ccccc2C)S(C)(=O)=O)c1,.,.,-,.,-
C[C@H]1CN([C@@H](C)CO)C(=O)c2cccc(NS(=O)(=O)c3ccc(Cl)cc3)c2O[C@H]1CN(C)Cc1ccc(Oc2ccccc2)cc1,-,-,-,-,?
